CYP2C9 act = activators of human CYP2C9 | activation factor at 5 µM | hit rate 1.4% among 96,000 | recombinant CYP2C9, luciferin-H conversion, luminescence; hits give high values; factor 1 = untreated enzyme, 0 = blocked | P11712;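 active = activation factor of 2 or more for CYP2C9 at a 5 µM dose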;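 also: 0 = sulfaphenazole-blocked wells and 1 = vehicle-only wells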
CYP2C9 inh = blocks human cytochrome P450 2C9; P11712; CYP2C9 Supersomes, luciferin-H conversion, luminescence; inhibition, % at 5 µM; hit rate 20% among 96,000; AID 777;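 active = blocking of liver enzyme CYP2C9 beyond about 50% at 5 µM, limit read from the data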
CYP2C19 activ = activators of human cytochrome P450 2C19; P33261; AID 1025; 96,000 tested, under 10 active; recombinant CYP2C19, luciferin-H EGE luminescence; hits give high values; 0 = fully inhibited enzyme, 1 = untreated enzyme; activation factor at 5 µM;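 active = activation factor of at least 2 at 5 µM in the primary screen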;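 also: 0 = wells with 2.5 mM tranylcypromine and 1 = vehicle-only wells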
Target sequence (P33261 whole entry, looked up): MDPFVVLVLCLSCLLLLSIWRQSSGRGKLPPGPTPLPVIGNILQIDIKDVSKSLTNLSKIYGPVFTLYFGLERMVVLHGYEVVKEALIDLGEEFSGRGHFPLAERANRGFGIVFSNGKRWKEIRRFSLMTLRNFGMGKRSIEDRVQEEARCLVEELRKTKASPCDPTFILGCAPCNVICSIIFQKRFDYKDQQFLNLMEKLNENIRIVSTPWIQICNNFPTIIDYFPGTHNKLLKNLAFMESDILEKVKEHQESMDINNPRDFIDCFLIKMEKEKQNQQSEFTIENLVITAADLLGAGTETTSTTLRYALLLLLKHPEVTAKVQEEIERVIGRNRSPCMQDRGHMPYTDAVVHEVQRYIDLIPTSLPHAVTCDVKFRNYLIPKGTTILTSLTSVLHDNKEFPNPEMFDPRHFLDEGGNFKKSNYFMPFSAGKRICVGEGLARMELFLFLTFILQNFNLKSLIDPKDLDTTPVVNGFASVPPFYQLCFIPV
sEH act = increases human soluble epoxide hydrolase activity | purified human sEH enzymatic activity, activator screen | activation, % at 2 µM | AID 717 | P34913 | hit rate 0.04% among 91,000; in the data active = activation above about 37%
CYP2C19 inhib = human CYP2C19 inhibition; P33261; hit rate 21% among 96,000; inhibition, % at 5 µM; CYP2C19 Supersomes, luciferin-H EGE luminescence, 30 min;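 active = CYP2C19 inhibition above a set limit at 5 µM in the primary screen, cut at about 50% in these data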;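 also: plate controls were negative control wells for no effect and 2.5 mM tranylcypromine positive control for full effect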
sEH inhibitor = soluble epoxide hydrolase (human) inhibition; inhibition, % at 2 µM; recombinant human sEH enzymatic activity assay; hit rate 0.34% among 91,000; P34913; AID 707; in the data active = inhibition above about 80%
Starred values were filed as active, the others as inactive. A selection: hits, their analogues and other compounds. The true share with any hit is near 27%.

What do the screens show for `C(=N\N(c1ccccc1)c1ccccc1)/c1ccc2c(c1)OCO2`?
CYP2C9 act: 0.4; CYP2C9 inh: 55.6*; CYP2C19 activ: 0.9; sEH act: 6.6; CYP2C19 inhib: 12.0; sEH inhibitor: -8.8

How did CCN=C1SC(C(=O)NCCc2ccccc2)CC(=O)N1CC (stereo unspecified) do in these assays?
CYP2C9 act: 1.3; CYP2C9 inh: -28.6; CYP2C19 activ: 0.4; sEH act: -1.7; CYP2C19 inhib: 64.2*; sEH inhibitor: 1.7

Results for COCCNC(=O)C(OC(=O)CC1Sc2ccccc2NC1=O)c1ccccc1 (stereo unspecified) ?
sEH act: 0.6; sEH inhibitor: 3.2

How did O=C(NCCCn1ccnc1)C(=O)NCc1ccc(Cl)cc1 do in these assays?
sEH act: 0.2; sEH inhibitor: 4.8

Results for COCCn1c(SCC(=O)Nc2sc(C)c(C)c2C#N)nnc1C(C)C ?
CYP2C9 act: 0.1; CYP2C9 inh: 92.0*; CYP2C19 activ: 0.2; sEH act: 6.4; CYP2C19 inhib: 80.1*; sEH inhibitor: -11.1

How did COc1cccc(C2=CC(c3ccc(OC)c(OC)c3OC)n3nnnc3N2)c1 (stereo unspecified) do in these assays?
CYP2C9 act: 0.2; CYP2C9 inh: 81.0*; CYP2C19 activ: 0.5; CYP2C19 inhib: 52.3*

How did Cc1ccc2c(c1)cc(CN(Cc1ccco1)S(=O)(=O)c1ccccc1)c1nnnn12 do in these assays?
CYP2C9 act: 0.9; CYP2C9 inh: 10.8; CYP2C19 activ: 0.9; sEH act: -13.2; CYP2C19 inhib: 10.7; sEH inhibitor: 15.0

What do the screens show for `COc1ccc2nc(C)cc(SCC(=O)N/N=C/c3cccc4ccccc34)c2c1`?
CYP2C9 act: 0.5; CYP2C9 inh: 54.4*; CYP2C19 activ: 1; sEH act: -28.6; CYP2C19 inhib: 0.9; sEH inhibitor: 26.4

How did Cc1cc(S(=O)(=O)Nc2c(C(=O)O)[nH]c3ccccc23)ccc1F do in these assays?
CYP2C9 act: 0.2; CYP2C9 inh: 78.6*; CYP2C19 activ: 0.1; sEH act: -29.7; CYP2C19 inhib: 91.9*; sEH inhibitor: 30.6

How did Cc1ccc2nc(NC(=O)CN(C)S(=O)(=O)c3ccc(Br)s3)sc2c1 do in these assays?
CYP2C9 act: 1; CYP2C9 inh: 4.3; CYP2C19 activ: 0.8; sEH act: -1.0; CYP2C19 inhib: 16.3; sEH inhibitor: 1.3

Results for CSc1nc(-c2ccc(C)cc2)[nH]c1S(=O)(=O)c1ccccc1 ?
CYP2C9 act: 0.2; CYP2C9 inh: 78.5*; CYP2C19 activ: 0.5; sEH act: -20.1; CYP2C19 inhib: 46.2; sEH inhibitor: 22.9

How did COC(=O)c1ccccc1NC(=O)C12CC3CC(C1)CC(n1cnc(Cl)n1)(C3)C2 do in these assays?
sEH act: -1.8; sEH inhibitor: 4.9

What do the screens show for `N#Cc1c(-c2ccco2)cc(C2CC2)nc1N`?
CYP2C9 act: 1.3; CYP2C9 inh: -34.3; CYP2C19 activ: 0.4; sEH act: 0.0; CYP2C19 inhib: 62.7*; sEH inhibitor: 1.4

How did Cc1noc(C)c1COc1cccc(C(=O)OCCOc2ccc(F)cc2)c1 do in these assays?
CYP2C9 act: 0.1; CYP2C9 inh: 88.7*; CYP2C19 activ: 0; sEH act: 6.9; CYP2C19 inhib: 98.3*; sEH inhibitor: -8.1

Results for O=C(CN(Cc1ccccc1F)C(=O)Cn1nnc(-c2cccs2)n1)NC1CCCCC1 ?
CYP2C9 act: 0.7; CYP2C9 inh: 30.9; CYP2C19 activ: 1; sEH act: -10.6; CYP2C19 inhib: 3.9; sEH inhibitor: 13.7

How did COc1ccc(NC(=O)C2CC(=O)OC23CCCCC3)cc1 (stereo unspecified) do in these assays?
sEH act: -6.2; sEH inhibitor: 5.3

Results for COc1ccc2c(c1OC)C(=O)OC2CC(=O)c1ccc(O)c(O)c1 (stereo unspecified) ?
CYP2C9 act: 0.5; CYP2C9 inh: 46.8; CYP2C19 activ: 0.5; sEH act: -3.3; CYP2C19 inhib: 50.6*; sEH inhibitor: 6.3

Results for Fc1ccc(Br)cc1C1C=C(c2ccc(Br)cc2)Nc2ncnn21 (stereo unspecified) ?
CYP2C9 act: 0.4; CYP2C9 inh: 56.4*; CYP2C19 activ: 0.1; sEH act: 2.5; CYP2C19 inhib: 87.3*; sEH inhibitor: -2.3

What do the screens show for `CC(NC(=O)Cn1nc(C(=O)O)c2ccccc2c1=O)c1ccccc1` (stereo unspecified)?
sEH act: -6.6; sEH inhibitor: 10.0

Results for O=c1[nH]c2ccccc2n1CCCSc1cnc2ccccc2n1 ?
CYP2C9 act: 0.2; CYP2C9 inh: 84.9*; CYP2C19 activ: 0.4; sEH act: 20.6; CYP2C19 inhib: 63.4*; sEH inhibitor: -23.6

How did COCCN1C(=O)C(CC(=O)Nc2ccccc2)SC1=Nc1ccc(OC)cc1 (stereo unspecified) do in these assays?
CYP2C9 act: 0.2; CYP2C9 inh: 81.2*; CYP2C19 activ: 0.4; sEH act: -0.1; CYP2C19 inhib: 55.6*; sEH inhibitor: -0.8

How did CCCCN(C)C(=O)CCCc1c[nH]c2ccccc12 do in these assays?
sEH act: 2.2; sEH inhibitor: -2.0

What do the screens show for `CCCC1(C(=O)O)NC(c2cccc(OC)c2O)C2C(=O)N(c3ccccc3)C(=O)C21` (stereo unspecified)?
CYP2C9 act: 1.1; CYP2C9 inh: -9.7; CYP2C19 activ: 1; sEH act: 4.9; CYP2C19 inhib: -3.6; sEH inhibitor: -3.2

Results for Cc1ccc2ccc(C3C(=O)c4ccccc4C3=O)nc2c1 ?
sEH act: -4.4; sEH inhibitor: 4.6

How did COc1ccc(CC(NC(C)=O)C(=O)NC2CCN(S(=O)(=O)c3ccccc3)CC2)cc1OC (stereo unspecified) do in these assays?
CYP2C9 act: 1.4; CYP2C9 inh: -42.5; CYP2C19 activ: 1; sEH act: 16.4; CYP2C19 inhib: -4.3; sEH inhibitor: -18.0

How did CN(C)c1ccc(CN(C(=O)COc2ccccc2)C2CCS(=O)(=O)C2)cc1 (stereo unspecified) do in these assays?
CYP2C9 act: 0.6; CYP2C9 inh: 41.7; CYP2C19 activ: 0.7; sEH act: 3.5; CYP2C19 inhib: 31.0; sEH inhibitor: -4.8

Results for COCCn1nnnc1CN1CCC(Cc2ccccc2)CC1 ?
sEH act: -3.3; sEH inhibitor: 6.9

How did COC(=O)C(C(C)=O)C1=C/C(=N\S(=O)(=O)c2ccc(C)cc2)c2ccccc2C1=O (stereo unspecified) do in these assays?
CYP2C9 act: 0.1; CYP2C9 inh: 89.0*; CYP2C19 activ: 0.1; sEH act: -4.9; CYP2C19 inhib: 90.4*; sEH inhibitor: -0.7

How did CS(=O)(=O)N(CC(=O)N1CCCCCC1)c1cccc(Br)c1 do in these assays?
CYP2C9 act: 0.6; CYP2C9 inh: 40.7; CYP2C19 activ: 0.2; CYP2C19 inhib: 76.6*

Results for Cc1onc(-c2c(F)cccc2Cl)c1C(=O)Nc1nc2ccccc2[nH]1 ?
CYP2C9 act: 0.1; CYP2C9 inh: 93.3*; CYP2C19 activ: 0.4; sEH act: 2.1; CYP2C19 inhib: 56.8*; sEH inhibitor: 0.9

Results for O=C(Nc1ccc2c(c1)C(=O)N(C1CCCCC1)C2=O)C1CCCO1 (stereo unspecified) ?
CYP2C9 act: 0.3; CYP2C9 inh: 72.2*; CYP2C19 activ: 0.6; sEH act: -3.7; CYP2C19 inhib: 43.9; sEH inhibitor: 6.5

Screens (PubChem BioAssay)
